In all, about 48,000 compounds went through this assay and about 13,000 (27%) showed an effect of 50% or more. Some of the results follow.
tested on: Wolbachia pipientis; assay: Anti-Wolbachia Cell-Based Screen; type: functional; parameters: scale not given: in the data most compounds retested in dose-response had high values; settings: 5 µM

| SMILES | Percent Effect |
| --- | --- |
| COc1ccc(CCC2CCCN(C(=O)CCc3cc(O)no3)C2)cc1 (centres undefined) | 6.592% |
| COc1cc(C)nc(N2CCN(C(C)c3nc(C4CC4)no3)CC2)n1 (centres undefined) | 4.237% |
| CCN1CCC(CC(=O)N(C)CC(=O)c2ccc(O)cc2)CC1 | -2.698% |
| CNC(=O)C(C)(C)NC(=O)c1cc(COc2cccc(C(C)=O)c2)[nH]n1 | 5.939% |
| CN1CCN(S(C)(=O)=O)c2cc(F)ccc21 | -2.725% |
| Cn1ncc2c1CCCC2NCc1ccc(OCc2cccnc2)cc1 (centres undefined) | 102.9% |
| CN(Cc1cccnc1)C1COC2(CCN(Cc3nccs3)CC2)C1.O=C(O)C(F)(F)F.O=C(O)C(F)(F)F.O=C(O)C(F)(F)F (centres undefined) | 111.1% |
| c1ccc(CN2C[C@H]3CC[C@@H]2CN(Cc2nnc(C4CC4)o2)C3)cc1 | 2.015% |
| CC(C)c1noc(C2CCCN2C(=O)CN2CCc3ccccc32)n1 (centres undefined) | -3.468% |
| Cc1noc([C@@H]2C[C@H]3CN(Cc4ccc5c(c4)OCO5)C[C@H]3O2)n1.O=C(O)C(F)(F)F | -40.6% |
| CN(C)C(=O)N1CC2(CCN(S(C)(=O)=O)CC2)c2ccccc21 | 1.836% |
| Cc1ccc(C2C3=C(COC3=O)Nc3[nH]nc(C)c32)cc1C (centres undefined) | 8.246% |
| COc1ccc(S(=O)(=O)NC2(CC(N)=O)CCC2)cc1 | 1.65% |
| CCc1nc(CC(=O)NC(C#N)CC(C)C)cs1 (centres undefined) | 0.9973% |
| O=C(CC1CSc2nccc(=O)n21)NCc1cc(-c2ccco2)on1 (centres undefined) | -4.448% |
| O=C(O)[C@H]1CCCN1CCOc1cccc(Cl)c1 | -3.257% |
| CCOc1ccc(Cl)c(C(=O)N2CCN(CC(O)CC)CC2)n1 (centres undefined) | 92.51% |
| NCC1Cc2cc(F)cc(-c3cnccn3)c2O1 (centres undefined) | -7.505% |
| CC(C)OC[C@H]1CCC[C@]12CN(C(=O)C1CCOCC1)CCO2 | 106.2% |
| CN(C(=O)NCCCN1CCCC1)C1CCN(c2ccccc2)C1=O (centres undefined) | -8.204% |
| COc1cccc(Cl)c1C(C(=O)O)N(C)Cc1c(C)n[nH]c1C (centres undefined) | -23.52% |
| COc1cc(C(=O)Nc2nc(C)no2)ccc1C | -1.332% |
| CCOC(=O)c1ccccc1NC(=O)CN(C)Cc1ccccc1Cl.O=C(O)C(=O)O | 16.66% |
| Cc1ccc(Cl)cc1N1CCC(CNC(=O)CCn2ccnc2)C1 (centres undefined) | 19.22% |
| Cc1cc(C)c2[nH]c(=O)c(CN3CCCC4(C3)CN(C)C(=O)O4)cc2c1 (centres undefined) | -2.953% |
| Cc1cc(=O)c2ccccc2n1CC1CCNC1 (centres undefined) | 4.531% |

| SMILES | Percent Effect |
| --- | --- |
| CC1=N[C@@]2(CC[C@@H]3CN(C(=O)NCC(C)C)C[C@@H]32)C(=O)N1CC(C)C | 8.203% |
| Cc1ccc(CNC(=O)c2cc(CN3CCC(O)CC3)on2)s1 | -1.351% |
| CC(=O)N1CCCC(C(=O)NCCc2nc(Cc3ccccc3)no2)C1 (centres undefined) | -1.107% |
| CC(C)(C)c1noc(CCCC(=O)N2CCCC(c3ccn[nH]3)C2)n1 (centres undefined) | -11.26% |
| Cc1ccc(N2CCC3(CC2)CCN(C2CCOC2)CC3)nn1.O=C(O)C(F)(F)F (centres undefined) | -7.269% |
| O=C(O)C(F)(F)F.O=C1CCCN1Cc1nnn2c1CN(c1cccnc1)CCC2 | 87.49% |
| CN(Cc1cc(C(C)(C)C)n[nH]1)C(=O)c1cn2ccsc2n1 | 85.98% |
| CNC(=O)[C@@H]1C[C@H](N)CN1Cc1cc2cc(C)cc(C)c2[nH]c1=O | 27.32% |
| COc1ccc(C(CO)NC(=O)Nc2cccc(C(C)=O)c2)cc1 (centres undefined) | -19.79% |
| CCc1c(C)sc(NC(=O)CN2CCN(CC)CC2)c1C(=O)OC | -10.89% |
| CCc1nc(C2CCCN(C(=O)C3=NN(CC)C(=O)CC3)C2)no1 (centres undefined) | 20.67% |
| O=C(O)C(F)(F)F.O=C([C@@H]1COC[C@H]2CN(CC3CC3)C[C@H]21)N1CCC(F)CC1 | -0.2992% |
| O=C(O)C(F)(F)F.O=C1CC[C@H]2[C@H](CCN2S(=O)(=O)C2CC2)N1CCN1CCCC1 | 79.45% |
| CNC(=O)c1nc(Cn2ncc3ccccc3c2=O)no1 | -11.19% |
| Cc1cccc(-c2nc(CN3CCc4cnc(C)nc4C3)no2)c1 | 0.7919% |
| CCc1nc(CC(=O)N2CCOCC2c2ncon2)cs1 (centres undefined) | -4.331% |
| CCc1nnc(C(C)N2CCC(NC(=O)C3CCCCC3)CC2)o1 (centres undefined) | 111.1% |
| CCOC(=O)[C@H]1[C@@H](O)C(=O)N(C)C12CCN(C(=O)CC(C)(C)C)CC2 | 89.62% |
| CN(C)c1nccc(-c2c[nH][nH]c2=O)n1 | 105.1% |
| CN(C)CC1(O)CCCN(C(=O)c2ccccc2-n2cncn2)C1 (centres undefined) | -6.613% |
| CC(C)NC(=O)[C@H]1C[C@@H]2[C@@H](C1)OCCN2CC1CC1.O=C(O)C(F)(F)F | -2.648% |
| C[S+]([O-])CCCNCc1cc(F)ccc1Br (centres undefined) | 11.95% |
| CCOC(=O)[C@]12CCCN(Cc3ccsc3)C[C@H]1CN(CCOC)C2.O=C(O)C(F)(F)F.O=C(O)C(F)(F)F | -11.63% |
| Cc1nc(CN[C@H]2CCCN(C(=O)OC(C)(C)C)C2)cs1 | 1.8% |
| COc1ccc(C)cc1CNCc1ccc(-n2nc(C)cc2C)nc1 | -14.66% |
| CCOC(=O)[C@H]1[C@@H](O)C(=O)N(C)C12CCN(C(=O)OCC)CC2 | 113.4% |

| SMILES | Percent Effect |
| --- | --- |
| NC(=O)CN(CC(=O)NCCc1c(F)cccc1F)C1CCCC1 | 11.15% |
| O=C(Cc1ccccc1)N1CC(=O)N(Cc2ccco2)CC(O)C1 (centres undefined) | 119.5% |
| CCc1cc(O)nc(C2CCCN(Cc3ccncc3)C2)n1 (centres undefined) | 119.5% |
| O=C(Nc1cnn(Cc2ccc(Cl)cc2)c1)N[C@@H]1C=C[C@H](CO)C1 | -9.454% |
| CC(C)CC(=O)N1CCC2(CC1)NC(=O)[C@H]1CN(C(=O)N(C)C)C[C@H]12 | -16.51% |
| Cc1cccc(N2CCOCC3(C2)CN(c2ccoc2)C(=O)CO3)n1.O=C(O)C(F)(F)F (centres undefined) | 101.1% |
| COCCN1CCCC2(CCN(Cc3noc(C4CCCC4)n3)C2)C1=O (centres undefined) | 5.891% |
| CN(CCN1CCOCC1)C(=O)C1(c2ccc(F)cc2F)CCC1 | 9.471% |
| O=C(c1ccccn1)N1CCCC(c2cc(C(F)F)n3ncnc3n2)C1 (centres undefined) | 111.1% |
| COCCN1C[C@H]2CCN(C(C)=O)CC[C@H]2S1(=O)=O | -12.61% |
| CCN1CC2(CC1=O)CN(C(C)=O)CCN(S(C)(=O)=O)C2 (centres undefined) | -3.303% |
| COc1ccc(C(C)N2CCC(CNC(C)=O)CC2)cc1Cl (centres undefined) | 4.452% |
| Cc1oncc1NS(=O)(=O)c1c[nH]c2ncccc12 | -22.29% |
| CN(C)c1ccc(CC2COCCN(Cc3nccn3C)C2)nn1 (centres undefined) | 107.3% |
| O=C(NCCO)c1coc(CN2CCN(c3ccccc3F)CC2)n1 | 7.764% |
| Cn1cccc(NC(=O)COc2ccc(Br)cc2)c1=O | -13.39% |
| Cn1nc(COCC2CC2)c2c1CCN(Cc1ccco1)C2.O=C(O)C(F)(F)F | -12.11% |
| CCCN1CCN(S(=O)(=O)c2ccccc2OC)[C@H]2CS(=O)(=O)C[C@H]21 | -12.25% |
| CC(C)N(C)Cc1cnc2n1CCN(S(=O)(=O)c1ccccc1)C2.O=C(O)C(F)(F)F | 114.3% |
| COCCn1c(=O)n(Cc2ccc(Cl)s2)c2cc(C(=O)O)ccc21 | 5.462% |
| CCCc1cc(=O)[nH]c2nnc(SCC(=O)OCC)n12 | 11% |
| c1ccc(Cc2noc(-c3ccc(NCC4CCCCO4)nc3)n2)cc1 (centres undefined) | 127.1% |
| CC(C)c1nc(CN2CCCC2CN2CCCC2)cs1 (centres undefined) | 11.4% |
| Clc1cccnc1N1CCC(C2CCN(Cc3cccnc3)CC2)C1 (centres undefined) | -0.1569% |
| COCCOc1ncccc1C(=O)N(C)c1nccs1 | -66.02% |
| Cn1c(C2CCCN2C(=O)CN2CCCC2=O)nc2ccccc21 (centres undefined) | 0.4362% |

| SMILES | Percent Effect |
| --- | --- |
| N#CC(NC(=O)CCCOc1cccnc1)c1ccccc1Cl (centres undefined) | 111.5% |
| COCCN1C[C@H]2CC[C@@]3(N=C(C)N(CC4CC4)C3=O)[C@H]2C1.O=C(O)C(F)(F)F | -0.9614% |
| Cc1nccc(N2CCCC2CCNS(C)(=O)=O)n1 (centres undefined) | 105.7% |
| OCC1(O)CCCN(Cc2noc(-c3ccccc3)n2)CC1 (centres undefined) | 104.1% |
| COc1ccc2c(c1)OCC(Cc1cnc(N)c(C)c1)C2 (centres undefined) | 16.7% |
| CC(C)NC(=O)c1noc2c1CN(Cc1cnn(C)c1)CC2 | 212.5% |
| CCN(C(c1cccnc1)c1cc(C)cc(C)c1)S(C)(=O)=O (centres undefined) | 1.72% |
| CCC(NC(=O)c1ccc(OC)nn1)c1nc(C(F)(F)F)cs1 (centres undefined) | -7.754% |
| O=C1CCCN1CCc1noc(-c2ccc3[nH]cnc3c2)n1 | -10.57% |
| O=C([C@@H]1C[C@@H]2CCN(C3CCOCC3)C[C@@H]2O1)N1CCOCC1 | 114% |
| CN(C)S(=O)(=O)N1CCC(Oc2cccnn2)CC1 | 154.7% |
| CC(=O)N1CCC(C(=O)Nc2nc(C3CC3)cs2)CC1 | 19.21% |
| CCc1nc(CN2CCCN(C(=O)C3CCOCC3)CC2)cs1 | -0.509% |
| COC(=O)CCCNC(=O)COc1ccccc1C(F)(F)F | -5.238% |
| O=C(O)C(F)(F)F.O=C([C@H]1COC[C@H]2CN(C3CCCCC3)C[C@H]21)N1CCOCC1 | -10.34% |
| CCc1nc(C)cn1C(=O)Nc1ccccc1 | 107.6% |
| Cc1cc(C)n(C2CCCN(C(=O)CCOc3cccc(F)c3)C2)n1 (centres undefined) | 118.8% |
| O=C1CC[C@@H]2[C@@H](CCN2S(=O)(=O)C2CC2)N1CC1CC1 | 105.6% |
| Cc1noc(C)c1CNc1ccc2nc(C3CC3)sc2c1 | -3.579% |
| CC(Cn1cccn1)NC(=O)C1=Cc2ccccc2OC1 (centres undefined) | 2.492% |
| Cc1nc(-c2ccoc2)n(CC(=O)N(C)CC(C)C)c1C | 99.79% |
| CCS(=O)(=O)N1CC(=O)N(CCCc2ccccc2)CC(O)C1 (centres undefined) | 108.2% |
| O=C(O)C(F)(F)F.O=C(c1cccc(Cl)c1)N1CC[C@H]2[C@H]1CCN2CC1CC1 | -19.81% |
| Cc1nc(NCc2noc(C3CCCO3)n2)c2sccc2n1 (centres undefined) | 146.8% |
| CCNC(=O)NC(=O)CN(CC(C)O)c1ccccc1 (centres undefined) | -6.081% |
| Nc1nc(N2CCCCC2)ncc1C(=O)NCc1ccc(F)c(Cl)c1 | 94.05% |

Reference: ChEMBL document CHEMBL3988442, “University of Dundee, Small-Polar-MMV Screening Library” (2021)
